# Rows were chosen to be rich in hits. Some 1.3% of all compounds tested hit in one or more screens of this group.
# LYPLA1 counter – counter-screen for PME1 inhibitors: inhibitors of human LYPLA1 | recombinant LYPLA1, FP-Rh probe fluorescence polarization | O75608 | hit rate 0.16% among 320,000 | inhibition, % at 5.9 µM;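 active = inhibition above the mean of all tested compounds plus 3 SD, set per campaign, cut at about 14% in these data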;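 also: inhibitors block serine hydrolase probe labeling of LYPLA1 so polarization falls; 0% = enzyme with DMSO and 100% = wells lacking LYPLA1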
# Fam108B counter – counter-screen for RBBP9 inhibitors: inhibitors of mouse Fam108B; recombinant Fam108B, FP-Rh probe fluorescence polarization; inhibition, % at 9.51 µM; hit rate 0.33% among 300,000;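 active = inhibition above the screen mean inhibition plus 3 SD, computed separately per campaign, cut at about 18% in these data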;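 also: inhibitors lower polarization as less probe binds the enzyme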
# PME-1 primary – PME-1 (human) inhibition; Q9Y570; recombinant PME-1, FP-Rh probe fluorescence polarization; inhibition, % at 5.9 µM; hit rate 0.53% among 320,000;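 active = inhibition above the campaign mean of all compounds plus 3 SD, cut at about 26% in these data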;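 also: competitive labeling of PME-1 active site by serine hydrolase directed probe; 0% = PME-1 with DMSO and 100% = wells lacking PME-1 enzyme; inhibitors block probe labeling so polarization falls and inhibition rises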
# PREPL inh – inhibitors of human prolyl oligopeptidase-like enzyme PREPL. Q4J6C6. recombinant PREPL, fluorescence polarization activity-based probe. inhibition, % at 5.96 µM. hit rate 0.68% among 320,000; in the data active = inhibition above about 43%;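 also: 0% = enzyme with DMSO and 100% = wells lacking enzyme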
# Target sequence (Q4J6C6 whole entry, looked up): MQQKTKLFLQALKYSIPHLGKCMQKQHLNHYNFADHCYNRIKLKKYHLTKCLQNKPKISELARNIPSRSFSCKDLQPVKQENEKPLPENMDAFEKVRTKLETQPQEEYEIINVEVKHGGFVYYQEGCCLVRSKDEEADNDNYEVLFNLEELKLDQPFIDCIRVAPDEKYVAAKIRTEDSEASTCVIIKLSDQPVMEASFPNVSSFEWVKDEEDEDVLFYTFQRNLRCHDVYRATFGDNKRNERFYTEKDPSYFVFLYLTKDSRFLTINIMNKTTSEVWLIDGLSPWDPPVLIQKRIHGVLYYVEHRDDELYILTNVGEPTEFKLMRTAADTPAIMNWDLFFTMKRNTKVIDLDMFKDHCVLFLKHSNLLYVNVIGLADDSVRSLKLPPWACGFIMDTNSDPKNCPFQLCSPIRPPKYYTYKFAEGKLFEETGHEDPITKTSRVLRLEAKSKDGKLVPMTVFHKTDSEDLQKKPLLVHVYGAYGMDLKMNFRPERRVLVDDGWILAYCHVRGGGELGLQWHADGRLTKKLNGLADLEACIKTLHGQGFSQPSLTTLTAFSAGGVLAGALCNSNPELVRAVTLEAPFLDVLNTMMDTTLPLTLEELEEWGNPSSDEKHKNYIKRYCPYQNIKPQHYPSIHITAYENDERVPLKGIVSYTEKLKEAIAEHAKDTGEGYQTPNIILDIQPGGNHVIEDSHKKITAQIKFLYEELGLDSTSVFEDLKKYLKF
# LYPLA2 inh – counter-screen for PME1 inhibitors: inhibitors of human LYPLA2; O95372; recombinant LYPLA2, FP-Rh probe fluorescence polarization; inhibition, % at 5.9 µM; hit rate 0.38% among 320,000; AID 2177;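 active = inhibition above the screen-wide mean plus 3 SD, limit set per campaign, cut at about 26% in these data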;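 also: 0% = LYPLA2 with DMSO and 100% = wells lacking LYPLA2 enzyme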
# Fam108b confirm – confirmation of mouse Fam108b serine hydrolase inhibitors; shares compounds with Fam108B counter; recombinant Fam108b, FP-Rh probe fluorescence polarization; inhibition, % at 9.51 µM; hit rate 44% among 930; AID 1978;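 active = inhibition above a limit from the primary screen, the mean over all compounds plus 3 SD, cut at about 19% in these data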;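 also: 0% = median of active Fam108b wells and 100% = catalytically dead S170A mutant; inhibitors free the probe so polarization falls as inhibition rises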
# Fam108b inh – mouse ABHD17B inhibition | shares compounds with Fam108B counter | recombinant Fam108b, gel-based ABPP, fluorophosphonate probe | inhibition, % at 20 µM | hit rate 44% among 260 | AID 588649; in the data active = inhibition above about 40%
# Active calls of the source: *; · = no result given.
SMILES,LYPLA1 counter,Fam108B counter,PME-1 primary,PREPL inh,LYPLA2 inh,Fam108b confirm,others
O=C1NN(c2cccc(Br)c2)C(=O)/C1=C/c1ccc(-c2cc([N+](=O)[O-])ccc2O)o1,-9,20*,0,4,-4,-12,
Oc1c(Br)cc(/C=N/Nc2nncc3ccccc23)cc1Br,1,19*,5,7,-5,23*,
O=C(CCl)Nc1nc(-c2ccco2)c(-c2ccco2)s1,-4,19*,-7,14,-1,7,
Cc1ccc(C(=O)C[n+]2cc(-c3ccc(C)cc3)n3c2CCCCC3)cc1,-1,1,3,39,1,·,
Cc1ccccc1N=Cc1cccc(O)c1O,0,4,4,22,5,·,
O=C(Nc1cccc(-c2csc(Nc3cccc(C(F)(F)F)c3)n2)c1)c1cc([N+](=O)[O-])cc(C(F)(F)F)c1,-7,19*,2,-2,-10,2,
Cn1c(SCC(=O)N/N=C/c2ccc([N+](=O)[O-])s2)nnc1-c1ccccc1,0,21*,11,28,13,10,
Oc1c(Br)cc(/C=N/Nc2ccc(Cl)nn2)cc1Br,5,26*,12,18,3,-13,
C[C@@H]1CN([C@@H](C)CO)C(=O)c2cc(NC(=O)Nc3ccc4c(c3)OCO4)ccc2O[C@H]1CN(C)S(=O)(=O)c1ccc(F)cc1,·,·,·,38,·,·,
Cc1ccc2nc(/C(C#N)=C\c3ccc(N4CCCCC4)c([N+](=O)[O-])c3)[nH]c2c1,-8,31*,68*,27,15,0,
Fc1ccc2nc(Nc3nc4cc5c(cc4s3)OCCO5)sc2c1,-1,21*,72*,28,8,12,
N=c1oc2cc(O)ccc2cc1C(=O)Nc1ccc(Br)cc1,6,33*,9,8,-3,164*,Fam108b inh=40*
Cc1cc(C)c(-c2csc(NC(=O)C3=NN(c4ccccc4)C(=O)CC3)n2)c(C)c1,-7,-7,-10,15,-10,·,
C=C(C)Cn1c(SCC)nc2ccccc2c1=O,-2,3,-6,-13,-1,·,
O=c1cc(CSc2ccc(Cl)cc2)[nH]c2[nH]n(-c3ccccc3)c(=O)c12,-4,19*,10,37,7,-2,
COc1ccc(OC)c(NC(=O)C2CCC(CNc3c(N4CCOCC4)c(=O)c3=O)CC2)c1 (centres undefined),1,1,-6,9,-2,·,
CC(=O)c1cccc(N2C(=O)CC(N3CCN(S(=O)(=O)c4ccc(Cl)cc4)CC3)C2=O)c1 (centres undefined),1,·,2,-1,0,·,
Cc1ccc(-c2nc(Nc3ccc(O)cc3)c3ccccc3n2)cc1,-6,35*,41*,18,9,3,
CCCCOc1ccc(C(=O)NCC(=O)NCCOc2ccccc2OC)cc1,2,·,-1,0,-3,·,
O=C(CCCN1C(=O)c2cccc3cccc(c23)C1=O)NCc1cccs1,-5,22*,1,-16,-7,27*,
C/C(=N\NC(=O)c1ccc(-c2ccccc2)cc1)C1C(=O)c2ccccc2C1=O,10,27*,17,10,5,25*,
O=[N+]([O-])c1cc(Cl)cc(/C=N/Nc2nc3ccccc3s2)c1O,5,33*,20,7,4,9,
CCOc1ccc(-c2c(C(=O)N/N=C/c3c[nH]c4ccccc34)nnn2-c2nonc2N)cc1,-11,19*,21,17,4,-4,
COc1ccc(C(CNC(=O)COc2c(C)cc(C)cc2C)N2CCOCC2)cc1 (centres undefined),-3,·,-2,10,6,·,
c1cnc(Sc2ccc3nnnn3n2)nc1,1,-2,-1,4,-2,·,
SMILES,LYPLA1 counter,Fam108B counter,PME-1 primary,PREPL inh,LYPLA2 inh,Fam108b confirm,others
O=C(O)CC1NC(=S)N(c2ccccc2)C1=O (centres undefined),0,-1,2,18,-2,·,
COc1cccc(N2CCN(S(=O)(=O)c3ccc4nc(-c5ccccc5)[nH]c4c3)CC2)c1,-12,21*,13,-5,-67,-12,
Cc1ccc(S(=O)(=O)Nc2cccc(S(=O)(=O)Nc3ccccc3C(=O)O)c2)c(C)c1,·,·,·,12,·,·,
Cc1ccc2c3c(cccc13)-c1ccccc1C2=O,7,-6,-3,20,-6,·,
CCc1noc(C)c1C(=O)Nc1nnc(CC(C)C)s1,0,0,1,2,4,·,
Cc1cc(C(=O)NNC(=O)c2ccccc2[N+](=O)[O-])c(C)o1,-1,·,3,-7,-1,·,
COc1ccccc1Nc1ccc(NC(=O)c2cccc([N+](=O)[O-])c2C)cc1,-7,20*,15,26,5,-6,
c1cc2c3c(cccc3c1)NC1(CCC3(CC1)Nc1cccc4cccc(c14)N3)N2,-8,36*,47*,35,8,7,
CC(=O)N1CCC2(CC1)C/C(=N\NC(=S)Nc1ccccc1F)c1cc(O)ccc1O2,10,3,16,38,19,·,
COc1cccc(C2C3=C(Nc4[nH]n(-c5ccccc5)c(=O)c42)c2ccccc2C3=O)c1 (centres undefined),-5,24*,28*,22,-1,31*,
Cc1cccc(NS(=O)(=O)c2cccc(C(=O)NCCCN3CCOCC3)c2)c1,0,6,2,4,1,·,
CCCCN1C(Nc2ccccc2)=NC[C@@H]1CC(C)C,-6,3,-10,1,-3,·,
Cn1ncc2c(Nc3ccc(Br)cc3)nc(Nc3ccc(Br)cc3)nc21,-40,19*,11,24,-57,-21,
COc1ccc(NC(=O)COC(=O)c2c(-c3ccccc3)noc2C)cc1,-2,-3,0,1,-9,·,
CC1CCN(S(=O)(=O)c2ccc(NC(=O)CCN3C(=O)c4ccccc4C3=O)cc2)CC1,-8,-1,8,-3,2,·,
COc1ccc(O)c(CN2CCC(n3nccc3NC(=O)C3CCCC3)CC2)c1,-1,2,3,13,2,·,
Cc1nn(-c2ccccc2)c(Cl)c1/C=N/NC(=O)c1cccc(S(=O)(=O)N2CCCC2)c1,-5,-6,2,12,4,·,
COC(=O)c1sc(NC(=S)NNC(=O)c2c(Br)c(C)nn2C)c(C(=O)OC)c1C,2,26*,25,19,11,24*,
CCc1c(C(=O)Nc2ccc(OC)c(Cl)c2)[nH]c(C)c1C(C)=O,-14,19*,-4,28,-7,39*,Fam108b inh=0
c1ccc(Cn2nnnc2C(c2ccccc2)N2CCN(c3nc4ccccc4s3)CC2)cc1 (centres undefined),3,-3,-1,27,1,·,
O=C(CCCSc1ccccc1)Nc1nc(-c2ccco2)c(-c2ccco2)s1,-10,47*,33*,27,7,32*,Fam108b inh=75*

# Screens from PubChem BioAssay.
